# In the supplement of paper PMC13094657:
# ± gives the standard deviation of the averaged measurements.
# What was measured:
# MDA-MB-231 [1] = experiment: cell viability relative to vehicle unstimulated control (fraction); higher = more viable cells; conditions: pre-treatment time: 18 h then 24 h IFNg/TNF
# MDA-MB-231 [2] = experiment: kynurenine production, fold change vs DMSO IFNg/TNF control; higher = more kynurenine produced (less inhibition); conditions: pre-treatment time: 18 h then 24 h IFNg/TNF
# Outline: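 MDA-MB-231 cells (7 × 10^4/well, 96-well plates, seeded 24 h earlier) were pre-treated 18 h with each natural product in 0.1% DMSO, then stimulated 24 h with IFNγ (1 U/ml) and TNF (6.25 ng/ml) at 37°C. Supernatant kynurenine was read at 492 nm after trichloroacetic acid and p-dimethylaminobenzaldehyde treatment, against 0–100 μM standards. Kynurenine production is the fold change over cytokine-stimulated vehicle wells on the same plate, averaged over duplicate plates in the first screening round.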
# 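For cell viability relative to vehicle unstimulated control in this document: viability of the cells left after supernatant collection, read with Deep Blue dye added for 4 h, as absorbance at 570 nm minus 600 nm.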
Compound,cell viability (MDA-MB-231 [1]),kynurenine production (MDA-MB-231 [2])
COC(=O)C[C@](O)(CCCC(C)(C)O)C(=O)O[C@@H]1C(OC)=C[C@]23CCCN2CCc2cc4c(cc2[C@H]13)OCO4 [Homoharringtonine] (compound dose: 10 uM),0.382,0.125 ± 0.08
C[C@@H]1O[C@@H](O[C@H]2[C@H](O[C@H]3CC[C@@]4(C)[C@@H](CC[C@]5(C)[C@@H]4CC=C4[C@@H]6CC(C)(C)CC[C@]6(C(=O)O)CC[C@]45C)[C@]3(C)CO)OC[C@H](O[C@@H]3O[C@H](CO)[C@@H](O)[C@H](O)[C@H]3O)[C@@H]2O)[C@H](O)[C@H](O)[C@H]1O [Pulsatilla saponin D] (compound dose: 10 uM),0.145 ± 0.0044,0.141 ± 0.07
CC(C)(O[C@@H]1O[C@H](CO)[C@@H](O)[C@H](O)[C@H]1O)[C@@H]1CC[C@](O)(CO)[C@H]2CC(=O)[C@@](C)(O)[C@@H]2C1 [Atractyloside A] (compound dose: 10 uM),0.986 ± 0.03,0.854 ± 0.057
CC1=CC[C@@H](C(C)(C)O)CC1 [(-)-α-Terpineol] (compound dose: 10 uM),1.07 ± 0.061,0.84 ± 0.24
"CC(C)C12CCC(C)(CC1)O2 [1,4-Cineole] (compound dose: 10 uM)",0.907 ± 0.026,0.863 ± 0.11
C=C(C)[C@H]1CC=C(C)C(=O)C1 [D(+)-carvone] (compound dose: 10 uM),1 ± 0.026,0.864 ± 0.022
C=C[C@]1(C)CC[C@@H](C(=C)C)C[C@H]1C(=C)C [β-Elemene] (compound dose: 10 uM),0.939 ± 0.071,0.8 ± 0.11
CC1(C)CCC2(CO)C(=C3C=CC4C5(C)CCC(OC6OC(COC7OC(CO)C(O)C(O)C7O)C(OC7OC(CO)C(O)C(O)C7O)C(O)C6O)CC5C(C)(CO)CC4(C)C3(C)CC2O)C1 (stereo not given) [Clinodiside A] (compound dose: 10 uM),0.918 ± 0.029,1.03 ± 0.2
"CC1(C)C2CC=C(C=O)C1C2 (single isomer, unassigned; (-)) [(-)-Myrtenal] (compound dose: 10 uM)",0.988 ± 0.056,0.941 ± 0.084
O=C(O)C1=CO[C@@H](O[C@@H]2O[C@H](CO)[C@@H](O)[C@H](O)[C@H]2O)[C@H]2[C@@H]1C=C[C@]2(O)CO [Monotropein] (compound dose: 10 uM),0.866 ± 0.046,0.846 ± 0.13
CC1(C)CC[C@]2(C(=O)O)[C@H](O)C[C@]3(C)C(=CC[C@@H]4[C@@]5(C)CC[C@H](O[C@@H]6O[C@H](CO)[C@@H](O)[C@H](O)[C@H]6O)C(C)(C)[C@@H]5CC[C@]43C)[C@@H]2C1 [Ecliptasaponin A] (compound dose: 10 uM),–,0.88 ± 0.15
O=C(/C=C/c1ccc(O)c(O)c1)O[C@H]1[C@H](O[C@@H]2O[C@H](CO)[C@@H](O)[C@H](O)[C@H]2O)[C@@H](O)[C@H](OCCc2ccc(O)c(O)c2)O[C@@H]1CO [Plantamajoside] (compound dose: 10 uM),–,0.678 ± 0.24
Cc1coc2c1C(=O)C(=O)c1c-2ccc2c(C)cccc12 [Tanshinone I] (compound dose: 2 uM),0.921 ± 0.029,0.643 ± 0.14
COc1ccc(C[C@H]2COC(=O)[C@]2(O)Cc2ccc(O[C@@H]3O[C@H](CO)[C@@H](O)[C@H](O)[C@H]3O)c(OC)c2)cc1OC [Tracheloside] (compound dose: 10 uM),0.8831 ± 0.0055,0.824 ± 0.11
CC1(C)[C@@H](O[C@H]2O[C@H](C(=O)O)[C@@H](O)[C@H](O)[C@H]2O[C@@H]2O[C@H](C(=O)O)[C@@H](O)[C@H](O)[C@H]2O)CC[C@]2(C)[C@H]3C(=O)C=C4[C@@H]5C[C@@](C)(C(=O)O)CC[C@]5(C)CC[C@@]4(C)[C@]3(C)CC[C@@H]12 [Ammonium glycyrrhizinate] (compound dose: 10 uM),0.952 ± 0.033,0.801 ± 0.2
C=C1[C@H](OC(C)=O)[C@@H](OC(C)=O)[C@@H](OC(C)=O)C(C)(C)/C=C/[C@H](C)[C@H](OC(C)=O)[C@@]2(O)C[C@@](C)(OC(C)=O)[C@H](OC(=O)c3ccccc3)[C@@H]2[C@H]1OC(C)=O [Jatrophane 2] (compound dose: 10 uM),1.08 ± 0.062,0.926 ± 0.049
